{
  "source": "PubChem BioAssay (NCATS)",
  "note": "Values joined by “and” are separate entries in the source; they are usually repeats but may differ in a detail not shown here. Equal values may be shown once. Inconclusive results are not listed. Where a call stands in place of a potency, no number is given. Active and inactive are the calls of the source. Calls come from the whole dose curve; as a rule, active = well fitted curve in the direction sought with a large enough effect; inconclusive = small, poorly fitted or top-dose-only effect, or another doubt; inactive = no such curve, though single readings can be large; an effect the other way counts as inactive or inconclusive.",
  "data": [
    {"target": "Calcium and integrin-binding protein 1 (Homo sapiens) (UniProt Q99828)", "sequence (Q99828 whole entry, looked up)": "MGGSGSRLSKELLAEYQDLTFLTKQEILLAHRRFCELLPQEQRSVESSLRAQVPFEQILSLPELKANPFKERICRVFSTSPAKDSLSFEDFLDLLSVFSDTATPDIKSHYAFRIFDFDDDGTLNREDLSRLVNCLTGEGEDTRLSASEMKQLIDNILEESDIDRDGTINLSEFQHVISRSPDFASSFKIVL", "assay": "Validation qHTS for Identification of Calcium Integrin Binding protein 1 (CIB1) Competitor (AID 1508618)", "settings": "CIB1-GST / FITC-alphaIIb peptide fluorescence polarization; series mostly up to 114 µM", "summary_of_the_method": "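Fluorescence polarization with 1 uM CIB1-GST and 100 nM FITC-alphaIIb peptide in HEPES pH 7.4, NaCl, 5 mM CaCl2, Tween20. Compounds at up to 114 uM final, preincubated with protein 15 min; read after 15 min more at RT.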", "values": [
      {"smiles": "CCOC(=O)[C@H](CCc1ccccc1)N[C@@H](C)C(=O)N1[C@H](C(=O)O)C[C@H]2CCCC[C@@H]21", "outcome": "inactive"},
      {"smiles": "NC(N)=NCc1cccc(I)c1", "outcome": "inactive"},
      {"smiles": "CN=C(N)NCCC[C@H](N)C(=O)O", "outcome": "inactive"}
    ]},
    {"target": "Calcium and integrin-binding protein 1 (Homo sapiens) (UniProt Q99828)", "assay": "Primary qHTS for Identification of Calcium Integrin Binding Protein 1 (CIB1) Competitor (AID 1508620); note: potency is the fitted concentration of half-maximal effect", "settings": "CIB1-GST / FITC-alphaIIb peptide fluorescence polarization; series mostly up to 114 µM", "summary_of_the_method": "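Fluorescence polarization competition: CIB1-GST (1 uM final) preincubated with compound 15 min at room temperature, then FITC-labeled alphaIIb peptide (100 nM final) added for another 15 min. Polarization read at Ex 480/Em 540.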", "values": [
      {"smiles": "Cc1ccccc1OCC(O)CO", "note": "(stereo not given)", "Potency": "inactive"},
      {"smiles": "NC(=O)n1c(O)c(C(=O)c2cccs2)c2cc(Cl)ccc21", "Potency": "inactive"},
      {"smiles": "O=C1OC2(c3ccccc31)c1cc(Br)c(O)c(Br)c1Oc1c2cc(Br)c(O)c1Br", "Potency": "inactive"},
      {"smiles": "C#C[C@]1(OC(C)=O)CC[C@H]2[C@@H]3CCC4=C/C(=N/O)CC[C@@H]4[C@H]3CC[C@@]21CC", "Potency": "inactive"},
      {"smiles": "CCC(Cc1c(I)cc(I)c(N)c1I)C(=O)O", "note": "(stereo not given)", "Potency": "inactive"},
      {"smiles": "NS(=O)(=O)c1cc2c(cc1Cl)NC(CC1CCCC1)NS2(=O)=O", "note": "(stereo not given)", "Potency": "inactive"},
      {"smiles": "CN(C)CCOC(c1ccc(Cl)cc1)c1ccccn1", "note": "(stereo not given)", "Potency": "inactive"},
      {"smiles": "CCN1/C(=C/C=C/c2sc3ccccc3[n+]2CC)Sc2ccccc21", "Potency": "inactive"},
      {"smiles": "CC(=O)OCC1=C(C(=O)O)N2C(=O)[C@@H](NC(=O)CSc3ccncc3)[C@H]2SC1", "Potency": "inactive"},
      {"smiles": "CN1CCC[C@@H]1CCO[C@](C)(c1ccccc1)c1ccc(Cl)cc1", "Potency": "inactive"},
      {"smiles": "CC(=O)Nc1ncc([N+](=O)[O-])s1", "Potency": "inactive"},
      {"smiles": "CC(C)CCCC(C)N", "note": "(stereo not given)", "Potency": "inactive"},
      {"smiles": "O=C1C(=O)c2ccccc2C(O)=C1C1CCC(c2ccc(Cl)cc2)CC1", "note": "(stereo not given)", "Potency": "inactive"},
      {"smiles": "C/C=C/c1ccc(O)c(OC)c1", "Potency": "inactive"},
      {"smiles": "Cc1ccc(O)c([C@H](CCN(C(C)C)C(C)C)c2ccccc2)c1", "Potency": "inactive"},
      {"smiles": "Clc1cccc(C(c2ccc3nc[nH]c3c2)n2ccnc2)c1", "note": "(stereo not given)", "Potency": "inactive"},
      {"smiles": "CCN(CC)CCOc1ccc2c(c1)C(=O)c1cc(OCCN(CC)CC)ccc1-2", "Potency": "inactive"},
      {"smiles": "O=C1C(CCS(=O)c2ccccc2)C(=O)N(c2ccccc2)N1c1ccccc1", "note": "(stereo not given)", "Potency": "inactive"},
      {"smiles": "O=C(O)C(Cc1cc(I)c(O)c(I)c1)c1ccccc1", "note": "(stereo not given)", "Potency": "inactive"},
      {"smiles": "CCC(CC)(CC(=O)Nc1cccc(/C=C/c2nc(C3CCC3)cs2)c1)C(=O)O", "Potency": "inactive"},
      {"smiles": "O=C(Nc1ncc([N+](=O)[O-])s1)c1cccs1", "Potency": "inactive"},
      {"smiles": "CC[C@H](c1ccc(O)cc1)[C@@H](CC)c1ccc(O)cc1", "Potency": "inactive"},
      {"smiles": "NC(N)=NN=C(/C=C/c1ccc([N+](=O)[O-])o1)/C=C/c1ccc([N+](=O)[O-])o1", "Potency": "inactive"},
      {"smiles": "Oc1ccc(Cl)cc1Cc1cc(Cl)ccc1O", "Potency": "79.4 µM (active)"}
    ]},
    {"test_system": "not listed separately", "assay": "Counterscreen qHTS for small molecule stabilizers of the endoplasmic reticulum resident proteome: GLuc-NoTag assay (AID 1508627);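 note: SH-SY5Y cells given compound then 100 nM thapsigargin to empty ER calcium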", "settings": "Gaussia luciferase NoTag secretion counterscreen, luminescence, thapsigargin 100 nM for final 4 h; series mostly up to 76.4 µM", "summary_of_the_method": "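SH-SY5Y cells stably expressing constitutively secreted GLuc (no SERCaMP tag) were pre-incubated 5 h, treated with compound for 19 h, then 100 nM thapsigargin for 4 h at 37C; medium GLuc read by coelenterazine luminescence.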", "values": [
      {"smiles": "CN(CCCN1c2ccccc2CCc2ccccc21)CC(=O)c1ccc(Cl)cc1", "Potency": "inactive"},
      {"smiles": "O=C1OC2(c3ccccc31)c1cc(Br)c(O)c(Br)c1Oc1c2cc(Br)c(O)c1Br", "Potency": "inactive"},
      {"smiles": "CCCCCCCCCCCCCCC[C@H](O)[C@@H](N)CO", "Potency": "inactive"},
      {"smiles": "CCOc1cc(OCC)c(C(=O)CCC(=O)O)cc1OCC", "Potency": "inactive"}
    ]},
    {"test_system": "not listed separately", "assay": "Confirmatory qHTS for small molecule stabilizers of the endoplasmic reticulum resident proteome: Secreted ER Calcium Modulated Protein (SERCaMP) assay (AID 1508628); note: nearly all actives have a fitted effect of over 40% in size; note: potency is the fitted concentration of half-maximal effect", "settings": "SERCaMP secreted luciferase ER calcium/proteostasis reporter; series mostly up to 76.3 µM", "summary_of_the_method": "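We seeded SH-SY5Y-GLuc-SERCaMP cells, added compounds (three concentrations in the primary run, eleven up to 76.6 uM in confirmation), incubated 16 h, depleted ER calcium with thapsigargin, and read luciferase 4 h later.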", "values": [
      {"smiles": "CN(CCCN1c2ccccc2CCc2ccccc21)CC(=O)c1ccc(Cl)cc1", "Potency": "31.6 µM (active) and 39.8 µM (active)"},
      {"smiles": "CN1CCC[C@@H]1CCO[C@](C)(c1ccccc1)c1ccc(Cl)cc1", "Potency": "15.8 µM (active)"},
      {"smiles": "CCCCCCCCCCCCCCC[C@H](O)[C@@H](N)CO", "Potency": "inactive"},
      {"smiles": "CCOc1cc(OCC)c(C(=O)CCC(=O)O)cc1OCC", "Potency": "inactive"}
    ]}
  ]
}
